Experimental findings from PubChem BioAssay (NCI) are described below.

Structures are written as SMILES. The panel holds about 79,000 compounds, 15% with a hit somewhere; the sample as a whole holds those more often. Unmarked numbers belong to inactive results. Active and inactive are the calls of the source. Cut-off read from the data, not from the text of the source: active = growth inhibition above about 70%; inactive = the rest.

A short description of test [1]: NCI Yeast Anticancer Drug Screen. Data for the rad50 strain (AID 155).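 Note: 0% = growth of vehicle-only cultures of the same strain.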 The settings on record: S. cerevisiae rad50 strain growth inhibition, stronger effect = higher value. The method, boiled down:
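DNA repair mutant yeast, compound exposure, growth read-out; inhibition is taken relative to vehicle.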

A short description of test [2]: NCI Yeast Anticancer Drug Screen. Data for the mec2-1 strain (AID 157). The settings on record: S. cerevisiae mec2-1 strain, stronger effect = higher value. A digest of the protocol:
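Strain: mec2-1 (DNA repair/cell cycle alteration). Compound exposure, then growth measured; inhibition expressed relative to vehicle.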

Test [3] in a line: NCI Yeast Anticancer Drug Screen. Data for the sgs1 mgt1 strain (AID 161).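 Note: 0% = growth of cultures given vehicle only.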 The settings on record: S. cerevisiae sgs1 mgt1 strain, stronger effect = higher value. The method, boiled down:
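Inhibition of yeast growth, normalised to vehicle-treated controls, is reported for a strain bearing genetic alterations in DNA damage repair.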

The nature of test [4]: NCI Yeast Anticancer Drug Screen. Data for the cln2 rad14 strain (AID 165).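 Note: 0% = growth equal to vehicle treated cultures.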 The settings on record: S. cerevisiae cln2 rad14 strain, stronger effect = higher value. The method, boiled down:
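Compounds are applied to the cln2 rad14 yeast strain, and growth is then compared with that of vehicle-treated cultures to give inhibition.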

Test [5] can be described thus: NCI Yeast Anticancer Drug Screen. Data for the bub3 strain (AID 167). The settings on record: S. cerevisiae bub3 mutant strain, stronger effect = higher value. The method, boiled down:
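In this screen, a yeast mutant lacking normal mitotic checkpoint function is challenged with compound. Relative growth versus vehicle gives the inhibition value.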

The nature of test [6]: NCI Yeast Anticancer Drug Screen. Data for the mlh1 rad18 strain (AID 175). The settings on record: S. cerevisiae mlh1 rad18 strain growth inhibition, stronger effect = higher value. The method, boiled down:
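Read-out is yeast growth inhibition, calculated against vehicle-only controls. The compound was applied to a strain engineered with DNA damage repair alterations.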

The mark [7] stands for this setting: at 5.0 µM (retest, dose inferred, filed as 0.5).
The mark [8] stands for this setting: at 50.0 µM (retest, dose inferred, filed as 5.0).

`CC(=O)c1c2c(cc3c1CC1(Cc4cc5c(cc4C1)C(=O)CCC5)C3)CCCC2` (stereo not drawn): the growth inhibition in test [1] (setting [7]) was 34%; in test [1] (setting [8]) it was 32%; in test [1] (at 50.0 µM), -15.8%; in test [2] (setting [7]) it was 23%; in test [2] (setting [8]) it was 25%; in test [2] (at 50.0 µM), -16%. For the same compound, the growth inhibition was 22% in test [3] (setting [7]); 27% in test [3] (setting [8]); 8.95% in test [3] (at 50.0 µM); 22% in test [4] (setting [7]); 30% in test [4] (setting [8]); 8.4% in test [4] (at 50.0 µM). Moreover, the growth inhibition was 32% in test [5] (setting [7]); 33% in test [5] (setting [8]); 6.25% in test [5] (at 50.0 µM); 28% in test [6] (setting [7]); 29% in test [6] (setting [8]); 13.8% in test [6] (at 50.0 µM).

As for `CC(NNC(=S)N1CCCC1)c1ccc2ccccc2n1` (stereo not drawn), the growth inhibition in test [1] (setting [7]) was 24%; in test [1] (setting [8]), 96% (active); in test [1] (at 50.0 µM), 98% (active); in test [2] (setting [7]), 6%; in test [2] (setting [8]), 96% (active); in test [2] (at 50.0 µM), 98.2% (active). Further, the growth inhibition is 22% in test [3] (setting [7]); 96% (active) in test [3] (setting [8]); 98% (active) in test [3] (at 50.0 µM); 4% in test [4] (setting [7]); 95% (active) in test [4] (setting [8]); 97% (active) in test [4] (at 50.0 µM). Also, the growth inhibition in test [5] (setting [7]) was 7%; in test [5] (setting [8]), 97% (active); in test [5] (at 50.0 µM), 98.2% (active); in test [6] (setting [7]) it was 15%; in test [6] (setting [8]) it was 98% (active); in test [6] (at 50.0 µM), 96.4% (active).

`O=C(/C(Cl)=N/O)c1ccccc1`: the growth inhibition in test [1] (setting [7]) is 80% (active); in test [1] (setting [8]), 99% (active); in test [1] (at 50.0 µM) it was 98.8% (active); in test [2] (setting [7]) it was 47%; in test [2] (setting [8]), 100% (active); in test [2] (at 50.0 µM), 99.2% (active). Further, the growth inhibition was 51% in test [3] (setting [7]); 99% (active) in test [3] (setting [8]); 49.3% in test [3] (at 50.0 µM); 38% in test [4] (setting [7]); 99% (active) in test [4] (setting [8]); 58% in test [4] (at 50.0 µM). For the same compound, the growth inhibition is 91% (active) in test [5] (setting [7]); 99% (active) in test [5] (setting [8]); 99% (active) in test [5] (at 50.0 µM); 62% in test [6] (setting [7]); 99% (active) in test [6] (setting [8]); 50% in test [6] (at 50.0 µM).

Turning to `C1=C(c2ccccc2)SC=C(c2ccccc2)S1`, the growth inhibition in test [1] (setting [7]) was -5%; in test [1] (setting [8]) it was -26%; in test [1] (at 50.0 µM) it was -15.7%; in test [2] (setting [7]) it was -14%; in test [2] (setting [8]) it was -16%; in test [2] (at 50.0 µM) it was 8.75%. The growth inhibition in test [3] (setting [7]) was -2%; in test [3] (setting [8]) it was 40%; in test [3] (at 50.0 µM) it was -0.9%; in test [4] (setting [7]) it was -9%; in test [4] (setting [8]), -9%; in test [4] (at 50.0 µM), -3.15%. The growth inhibition in test [5] (setting [7]) was 23%; in test [5] (setting [8]), 47%; in test [5] (at 50.0 µM), 83% (active); in test [6] (setting [7]), -6%; in test [6] (setting [8]), -8%; in test [6] (at 50.0 µM), -5.45%.

As for `O=C1CSC(=Nc2ccc(F)cc2F)N1Cc1cccs1`, the growth inhibition is 44% in test [1] (setting [7]); 92% (active) in test [1] (setting [8]); 80.2% (active) in test [1] (at 50.0 µM); 36% in test [2] (setting [7]); 98% (active) in test [2] (setting [8]); 78.2% (active) in test [2] (at 50.0 µM). Moreover, the growth inhibition in test [3] (setting [7]) was 39%; in test [3] (setting [8]) it was 98% (active); in test [3] (at 50.0 µM) it was 90.5% (active); in test [4] (setting [7]), 25%; in test [4] (setting [8]) it was 63%; in test [4] (at 50.0 µM) it was 50.1%. Further, the growth inhibition in test [5] (setting [7]) is 41%; in test [5] (setting [8]), 61%; in test [5] (at 50.0 µM), 86.2% (active); in test [6] (setting [7]), 47%; in test [6] (setting [8]) it was 98% (active); in test [6] (at 50.0 µM), 84.6% (active).

As for `CC(=NCC(=O)O)c1ccccc1`, the growth inhibition in test [1] (setting [7]) is -12%; in test [1] (setting [8]), -6%; in test [1] (at 50.0 µM), 48.5%; in test [2] (setting [7]), -6%; in test [2] (setting [8]) it was -3%; in test [2] (at 50.0 µM) it was -20.2%. The growth inhibition was -8% in test [3] (setting [7]); -4% in test [3] (setting [8]); -52.9% in test [3] (at 50.0 µM); 2% in test [4] (setting [7]); -6% in test [4] (setting [8]); -4.8% in test [4] (at 50.0 µM). For the same compound, the growth inhibition is 10% in test [5] (setting [7]); 13% in test [5] (setting [8]); -22.1% in test [5] (at 50.0 µM); -4% in test [6] (setting [7]); 1% in test [6] (setting [8]); -5.7% in test [6] (at 50.0 µM).
